# Assay results as given in PubChem BioAssay AID1626 (SRMLSC, 2009).
# The campaign covered roughly 220,000 compounds. About 2,000 (0.91%) were called active. Roughly 2% stayed inconclusive and do not appear here. No stated cut-off is given here; in the data, inconclusive means inhibition above about 80% without an active follow-up result; inactive means below that; test concentration not stated here. The list is a sample of the results. Entries with a potency or affinity are not part of this list.
# Assay: M. tuberculosis H37Rv growth inhibitors, H37Rv strain (AID 1626);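 further: bacteria incubated seven days before Alamar blue readout; 0% = bacteria only wells and 100% = bacteria with antibiotic wells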
# Conditions: stronger effect = higher value, concentration not given here
row,SMILES,inhibition
1,Cc1ccc(-c2nc3ccccc3n3nnnc23)cc1,4.17% (inactive)
2,Cc1ccc2nc(N3CCN(c4cccc(C)c4C)CC3)c3nnnn3c2c1,-7.81% (inactive)
3,CC(C)CNC(=O)CN1C(=O)NC(Cc2c[nH]c3ccccc23)C1=O (stereo not drawn),-13.9% (inactive)
4,O=C(NCC1CCN(S(=O)(=O)c2ccccc2)CC1)Nc1ccccc1,10.3% (inactive)
5,O=C(N/N=C/c1cccc(O)c1)c1ccccc1O,-7.64% (inactive)
6,Cc1ccc(Cn2ccc(=O)c(OCc3ccccc3)c2C)cc1,1.78% (inactive)
7,Cc1ccc(Cn2ccc(=O)c(Cc3c(Cl)cccc3Cl)c2C)cc1,0.62% (inactive)
8,CC(C)=Nc1ccccc1C1COC(=O)C1=N (stereo not drawn),-1% (inactive)
9,COc1ccccc1NC(=O)O/N=C(\N)c1ccccc1,11.1% (inactive)
10,Cc1nc(CC(=O)c2ccc(O)c(C)c2O)cs1,7.54% (inactive)
11,Cc1nnc(SCC(=O)N2CCC(c3noc4ccc(F)cc34)CC2)s1,-0.75% (inactive)
12,O=C(CSc1ccc2ccccc2n1)N1CCC(c2noc3ccc(F)cc23)CC1,-2.15% (inactive)
13,COC(=O)C[C@H]1c2cc(C(F)(F)F)ccc2S(=O)(=O)N1C1CCCC1,-3.21% (inactive)
14,O=C(Cc1ccc(Br)cc1)Nc1ccc(Cl)cc1,-2.03% (inactive)
15,COc1ccc(C2C(C(=O)O)c3ccccc3C(=O)N2Cc2ccco2)cc1 (stereo not drawn),-9.26% (inactive)
16,COC(=O)c1ccc(NC(=O)NS(=O)(=O)c2ccc(C)cc2)cc1,55.9% (inactive)
17,CCOC(=O)Nc1cccc(Nc2ccccc2)c1,3.05% (inactive)
18,CC(=O)c1ccc(NC(=O)Oc2ccccc2)cc1,-7.64% (inactive)
19,COC(=O)c1ccc(NC(=O)CCOc2ccccc2)cc1,23.7% (inactive)
20,O=C(CCOc1ccccc1)Nc1ccccc1,7.71% (inactive)
21,CC(=O)Nc1ccc(NC(=O)Oc2ccccc2)cc1,-9.97% (inactive)
22,CCOC(=O)c1ccc(NC(=O)Nc2ccc(S(N)(=O)=O)cc2)cc1,-7.07% (inactive)
23,CCOC(=O)Nc1ccc(Oc2ccccc2)cc1,8.39% (inactive)
24,CC(C)c1ccccc1NC(=O)COc1ccc2c(=O)c(Oc3ccc4ccccc4c3)coc2c1,5.82% (inactive)
25,COC(=O)c1cc(NS(=O)(=O)c2cccc(Cl)c2)ccc1N1CCOCC1,3.2% (inactive)
26,O=C(CN(CC1CCCO1)C(=O)CCC(=O)Nc1nccs1)NCc1ccccc1 (stereo not drawn),-3.47% (inactive)
27,COc1ccccc1N(C)S(=O)(=O)c1ccc(C(=O)OCC(=O)N2CCCCCC2)cc1,9.09% (inactive)
28,CC1=NN(C(C#N)c2cccc([N+](=O)[O-])c2)C(C)(C)C1 (stereo not drawn),-1.89% (inactive)
